The inhibition is the change of the read-out against control, counted positive when it falls.

The target in the test is Glucose transporter (Leishmania mexicana) (UniProt O61059). The test is described as follows: ST_JUDE_LEISH: Cytotoxicity at 2uM final concentration against transgenic Leishmania Mexicana promastigotes LmGT2 that are glucose transport deficient and complemented with the L. Mexicana glucose transporter 2. Activity is measured by DNA content using SYBR green in vitro. The class given is functional.
For the molecule `CC(=O)Nc1ccc(C(=O)Nc2cccc(-c3ccc(-c4nc5ccccc5[nH]4)s3)c2)cn1`, the inhibition was determined as 5.88%. Regarding `CC(=O)Nc1ccc(CN2CCC(NC(=O)c3ccc(-c4cccc(C(F)(F)F)c4)s3)CC2)cc1`, the inhibition was -4.9%. To `CCN1CCC(N(Cc2ccc(-c3ccc(C(F)(F)F)cc3)cc2)C(=O)Cn2c(CCc3cccc(F)c3F)cc(=O)c3ccc(OCc4ccccc4)cc32)CC1` belongs 3.52%; to `COCCn1c(Sc2ncnc3sccc23)nc2ccccc21`, 1.8%; to `CCN(CC)CCN(Cc1ccc(-c2ccc(C(F)(F)F)cc2)cc1)C(=O)Cn1c(CCc2cccc(C#N)c2)nc(=O)c2ccccc21`, 2.44%. As to `Cn1nccc1C(=O)NCCNCc1ccc(-c2ccc(-c3nc4cc(C(F)(F)F)ccc4[nH]3)cc2)cc1`, the inhibition was found to be 4.43%.

Turning to `O=C(/C=C/c1ccc(Cl)c(Cl)c1)NCCCCCN1CCC(NC(=O)Nc2ccc(Cl)cc2Cl)CC1`, the inhibition is -2.38%. As to `CCCCN(CCCC)CCCN(CCCN(CCCC)CCCC)c1cc(C)nc(Nc2ccc3cc(Br)ccc3c2)n1`, the inhibition stood at 6.68%.

With `O=C(Nc1ccccc1)N(Cc1cccc(-c2cccc(CNCc3ccc4c(c3)OCO4)c2)c1)C1CCN(Cc2ccccc2)CC1`, the inhibition is 2.79%. With `O=C1c2ccccc2C(=O)N1c1ccc(S(=O)(=O)N2CCOCC2)cc1`, the inhibition was 8.08%. Regarding `Cn1nc(-c2ccc(CN[C@@H]3CCc4ccc(O)cc43)cc2)c2cnc(NCCCN3CCCC3)nc21`, the inhibition amounted to 1.31%.

For the molecule `Cc1cc(N[C@@H](Cc2ccccc2)C(=O)NCc2cccc(F)c2)nc(NCCCOC(C)C)n1`, the inhibition came to 1.72%.

Consider `Nc1nc(N)c2c(ccc3c2ccn3Cc2cccc3ccccc23)n1`, for which the inhibition was 88.4%. For `CCCCNCc1ccc(-c2nc(CN(CCCn3ccnc3)C(=O)Nc3ccc(CC)cc3)cs2)cc1`, the inhibition came to 6.91%.

For the molecule `CN(CCN(C)C(=O)NCc1ccccc1)C(=O)NCc1ccccc1`, the inhibition is 3.75%. Take `CCCCCC(C)c1cc(O)c2c(c1)OC(C)(C)C=C2C1=CCN(Cc2ccccc2)CC1` (stereo not given): the inhibition worked out at 3.47%. Regarding `O=C(/C=C/c1ccc(C(F)(F)F)cc1)NCCCCCN1CCCN(C(=O)Nc2ccc(Cl)cc2)CC1`, the inhibition was determined as 1.84%. The result for `CN1CCN(Cc2ccc(-c3cccc(-c4nc5ccccc5[nH]4)c3)cc2)CC1` reads -2.4%; that for `CC(C)(C)c1ccc2[nH]c(-c3ccc(C(=O)NC4CCN(Cc5ccccc5)CC4)s3)nc2c1`, 1.79%; that for `O=C(Nc1cccc(OC2CCN(Cc3ccc(F)cc3)CC2)c1)c1ccc(C(F)(F)F)cc1`, 0.79%. For `CS(=O)(=O)N1CC2(CCN(CCC(NC(=O)/C=C/c3ccccc3)c3ccc(Cl)c(Cl)c3)CC2)c2ccccc21` (stereo not given), the inhibition was determined as 1.25%. To `CC(C)(C)c1ccccc1OCCCON1C(=N)N=C(N)NC1(C)C` belongs 37.1%; to `Cc1cccc2nc(-c3ccc(-c4ccc(CNCc5cccc(N)c5)cc4)cc3)[nH]c12`, 14.9%; to `CCCCN(Cc1cc(Cl)c(OCC)c(OC)c1)c1ccc(C(O)(C(F)(F)F)C(F)(F)F)cc1`, -2.65%. Consider `CCc1c(CCNCCCCCCNCc2ccc3c(c2CC)OCO3)ccc(OC)c1OC`, for which the inhibition worked out at 4.01%.

The values are drawn from ChEMBL document CHEMBL3433997, “St. Jude Leishmania screening dataset” (2016).
